Values joined by “and” are separate entries in the source; they are usually repeats but may differ in a detail not shown here. Equal entries are not always repeated. Out of some 340,000 compounds screened, about 55 (0.02%) were called active.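 How the source made its calls: active means phage lysis inhibition, versus mean bacterial control, above a set limit; inconclusive means no clear call, values can overlap the other calls; inactive means the rest.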 The list is a sample of the results. Entries with a potency or affinity are not part of this list.
Test: inhibition of K1F phage lysis, E. coli UTI89, bacterial capsule biogenesis inhibitors, alamar blue (AID 488966);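 further: capsule biogenesis inhibitors block K1F phage lysis so surviving cells raise fluorescence; higher fluorescence means more inhibition of phage lysis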
Conditions: 2 h; inhibition: at 100 µM, active compounds read high unless noted; series mostly up to 300 µM; inhibition of phage lysis: at the top concentration

inhibition, inactive:
CC(C)OCCCNC(=O)c1cc(-c2cccs2)nc2ccccc12 0.22%
CC1(C(=O)O)CCC(C(=O)Nc2ccccc2)C1(C)C (configuration not stated) 0.32%
CC(=O)c1ccccc1OCCCOc1cccc2cccnc12 0.48%
O=C(Nc1ccc(F)cc1)c1ccc2ncsc2c1 0.29%
O=C(O)c1cc(-c2ccccc2)nn1CC1CC(c2cccnc2)=NO1 (configuration not stated) 1.3%
O=C(NCc1ccccc1)C1CCCN(S(=O)(=O)c2ccc(Br)cc2)C1 (configuration not stated) 1.64% [at 50 µM, active compounds read high]
CC(C)(C)c1ccc(OCC(O)CN(CCO)CC(O)Cn2ccc3ccccc32)cc1 (configuration not stated) 0.2%
CC1(c2ccccc2)NC(=O)N(NC(=O)CSc2n[nH]c(N)n2)C1=O (configuration not stated) 0.72%
COc1ccc(S(=O)(=O)N2CCN(c3ccccc3OC)CC2)cc1 0.03%
Cc1ccc(C)c(NC(=O)COC(=O)CCc2ccc(S(=O)(=O)N3CCOCC3)cc2)c1 -0.17%
CC(=O)Nc1cccc(-c2nnc(SCC(=O)N3CCCCC3)n2C)c1 0.94%
CC(C)NC(=O)COc1cccc2ccccc12 1.21%
Cc1ccc(NC(=O)CCC(=O)NNC(=O)COc2cccc3ccccc23)c(C)c1 -0.27%
Cc1cc(C)c(NC(=O)COc2nncc3ccccc23)c(C)c1 -1.44%
COc1ccccc1OCC(O)CN1CCN(CC(=O)Nc2c(C)cccc2C)CC1 (configuration not stated) 3.11% and 2.01%
CC(CCc1ccccc1)NC(=O)CN1CCOc2ccccc21 (configuration not stated) 0.85%
CSc1ccc(CN(C)CC(=O)Nc2ccc(NC(C)=O)cc2)cc1 -0.1%
COc1ccc(-c2nc(NCCCN(C)C)c3ccccc3n2)cc1 5.55%
CCN(CC)CCCNc1nc(-c2ccccc2)nc2ccccc12 0.145% [at 50 µM, active compounds read high]
O=C(O)CCCC(=O)Nc1cccc(C(=O)Nc2ccccc2C(=O)O)c1 1.41%
O=C1c2ccccc2C(=O)c2c(Nc3ccc(CCO)cc3)ccc(O)c21 -1.03% [at 50 µM, active compounds read high]
Cc1cccc(CSC(=N)N)c1 7.29%
N=C(N)SCCc1cnc[nH]1 1.68%
Cc1cccc2c1nc(-c1ccccc1)n1nnnc21 -2.7%
Cc1cccc(NC(=O)/C(C#N)=C/c2ccc(Cl)cc2)n1 0%
O=C(Nc1cc2c3c(c1)CC(=O)N3CCC2)c1c(F)cccc1F 1.43% [at 50 µM, active compounds read high]
O=C(Nc1ccc(Cl)c(S(=O)(=O)N2CCOCC2)c1)[C@@H]1CCCN1C(=O)c1cccs1 0.43% [at 50 µM, active compounds read high]
COc1ccc2[nH]c3c(c2c1)CCN1C(=O)N([C@@H](C)C(=O)NCc2ccc(F)cc2)C(=O)[C@]31C 1.55%
Cc1noc(/C=C/c2ccco2)c1S(=O)(=O)N1CCC(C(=O)NCc2ccco2)CC1 0.57%
CCCOc1ccc(C(=O)O)cc1 -0.2%
CCOc1ccc(NC(=S)N2CCCC2)cc1 0.16%
CCC(OC(=O)c1nsc(Cl)c1Cl)C(=O)NCCOC (configuration not stated) -0.07%
COc1ccccc1OCC(=O)NNC(=O)c1cccs1 5.22%
Cc1ccccc1C(=O)N=c1ccn(-c2nc3ccccc3nc2NS(=O)(=O)c2ccccc2)cc1 0.1%
COc1ccc(NC(=O)CN2C(=O)/C(=C3\SC(=S)N(CCC(=O)O)C3=O)c3ccccc32)cc1 1.3% [at 50 µM, active compounds read high]
CC(C)Nc1nc(SCC(=O)Nc2ccccc2)nc(N2CCOCC2)n1 -0.955% [at 50 µM, active compounds read high]
O=c1c(Cl)c(NS(=O)(=O)c2ccccc2)cnn1-c1ccccc1 0.1%
O=S(=O)(c1ccc(S(=O)(=O)N(Cc2ccco2)Cc2ccccc2Cl)cc1)N1CCCC1 0.31%
O=C(Oc1coc(CSc2nnc(NC(=O)C3CC3)s2)cc1=O)c1ccccc1 4.85%
O=C(Nc1ccncc1)Nc1cccc(F)c1 0.13%
COc1ccc(CNC(=O)CN2C(=O)CSc3ccc(S(=O)(=O)N4CCCCC4)cc32)cc1 0.13%
c1ccc(C(c2nnnn2C2CCCCC2)N2CCc3ccccc3C2)nc1 (configuration not stated) 6.52%
CCOc1ccc(C(=O)C(CCC(CN(C)C)C(=O)c2ccc(OCC)cc2)CN(C)C)cc1 (configuration not stated) 0.87%
CCCNC(=O)C(=O)Nc1ccc2c(c1)N(S(=O)(=O)c1cccs1)CCC2 1.18% [at 50 µM, active compounds read high]
Cc1c(N(C(=O)Nc2ccccc2)C2=NCC(C)S2)c(=O)n(-c2ccccc2)n1C (configuration not stated) 0.11%
O=C(NCc1ccccc1Cl)c1cc([N+](=O)[O-])ccc1Cl 0.11%
CCCCS(=O)CC(COC)OC(=O)c1ccccc1 (configuration not stated) 0.21%
Cc1noc(/C=C/c2ccccn2)c1[N+](=O)[O-] 0.12%
COc1ccc(NC(=O)Nc2cc(C(C)(C)C)on2)cc1OC 1.47% [at 50 µM, active compounds read high]
Clc1ccc(-c2ccc(/C=N/Nc3nncc(-c4ccccc4)n3)o2)cc1 0.65%
O=C(NCc1cc([N+](=O)[O-])ccc1O)c1cccnc1Sc1ccc(Cl)cc1 7.97%
CCOc1ccc(S(=O)(=O)NCc2cccnc2)cc1C 0.14%
COc1ccc(C(=O)OCC(=O)NC(C)CCc2ccccc2)cc1OC (configuration not stated) -0.14%
COc1ccccc1C(=O)NCCC(=O)NC1CCCCCC1 0.81% [at 50 µM, active compounds read high]

Inhibition of phage lysis, inactive:
COc1ccc(NC(=O)C2CCC(C)(C(=O)O)C2(C)C)cc1 (configuration not stated) 15.6%
O=C(Nc1ccc(Br)cc1)c1ccc2ncsc2c1 8.42%
O=C1c2cccc(NCCCNCCO)c2C(=O)c2cccc(NCCCNCCO)c21 13.4%
